The results in this text go back to PubChem BioAssay AID2283302 (EPA ToxCast).

Each structure is given as a SMILES string. Inconclusive results are not listed. Calls of active or inactive are those of the source. How the source made its calls: active means hit-call score of the fitted dose curve at least 0.9, where 1 is the maximum; inconclusive means response in the unintended direction; inactive means score below 0.9.

Sequence of rat Gamma-HydroxyButyrate Receptor (GHB), Tspan17 (gene 306771) (Q4V8E0 whole entry, looked up): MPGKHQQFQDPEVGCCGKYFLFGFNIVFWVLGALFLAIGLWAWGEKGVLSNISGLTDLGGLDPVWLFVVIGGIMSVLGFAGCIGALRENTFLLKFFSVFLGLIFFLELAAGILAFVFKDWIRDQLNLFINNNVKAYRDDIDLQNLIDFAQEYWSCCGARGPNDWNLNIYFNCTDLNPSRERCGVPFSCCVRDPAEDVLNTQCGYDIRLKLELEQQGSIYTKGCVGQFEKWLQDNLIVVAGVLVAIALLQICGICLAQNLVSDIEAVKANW

This experiment has as its target rat Gamma-HydroxyButyrate Receptor (GHB), Tspan17 (gene 306771) (UniProt Q4V8E0). In words: NVS_GPCR_rGHB: NovaScreen (NVS) G Protein-Coupled Receptor Assay for rat Gamma-HydroxyButyrate Receptor (GHB). The method, then:
NVS_GPCR_rGHB is a biochemical, single-readout assay that uses extracted gene-proteins from Rat forebrain in a tissue-based cell-free assay. Measurements were taken 1 hour after chemical dosing in a 48-well plate.NVS_GPCR_rGHB is one of one assay component(s) measured or calculated from the NVS_GPCR_rGHB assay. It is designed to make measurements of radioligand binding, a form of binding reporter, as detected with scintillation counting signals by Filter-based radiodetection technology.Data from the assay component NVS_GPCR_rGHB was analyzed into 1 assay endpoint. This assay endpoint, NVS_GPCR_rGHB, was analyzed in the positive analysis fitting direction relative to DMSO as the negative control and baseline of activity. Using a type of binding reporter, loss-of-signal activity can be used to understand changes in the binding as they relate to the gene Tspan17. Furthermore, this assay endpoint can be referred to as a primary readout, because the performed assay has only produced 1 assay endpoint. To generalize the intended target to other relatable targets, this assay endpoint is annotated to the gpcr intended target family, where the subfamily is metabotropic glutamate receptor.
Binding assays used specific radioligands (tritiated, iodinated) with non-radioactive competitive displacement ligands in agonist or antagonist protocols (as indicated) and various reference compounds and inhibitors to titrate specific binding to receptors and transporters. Most enzyme assays (CYPs, kinases, phosphatases, proteases, HDACs) used recombinant protein and specific substrates (fluorescence mostly, some colorimetric and radioactive) and inhibitors, followed by a biochemical separation of substrate and product. All assays for the biochemical HTS were initially run in duplicate at a single concentration (10 uM for CYP450 assays and 25 uM for all others). Assay-chemical combinations meeting a pre-defined threshold (e.g., 30% inhibition and other criteria defined below) were then run in singleton concentration-response format with maximum concentration of 20 uM for CYPs and 50 uM for all others. Each assay was run with positive and negative controls, and concurrent controls on every plate. The follow-up (secondary) screen tested active chemical-pairs in concentration series, as well as a few additional assays not tested in the primary screen, some selected negative inactives, and several cases re-run in the concentration series for confirmatory purposes.
As to `O=C(O)c1cccc(N(Cc2cccnc2)c2ccc(OC(F)F)c(OC(F)F)c2)c1`, the result was inactive.
For `COC(=O)CSc1cc(N=c2sc(=O)n3n2CCCC3)c(F)cc1Cl`, the result was inactive.
As usually defined, the AC50 is the concentration giving half of the maximal activity seen. Consider `Cn1c(=O)cc(Oc2ccc(F)cc2F)c2cnc(NCC(C)(C)O)nc21`, for which the AC50 is 0.166 µM (active).
Same read-out and setting: then `Cc1cccc(Nc2cc(Cl)nc(SCC(=O)O)n2)c1C`, with 19.2 µM (active).
